Test results reported in PubChem BioAssay (NCI).
The panel holds about 79,000 compounds, 15% with a hit somewhere; the sample as a whole holds those more often. Values without a mark were called inactive. Cut-off read from the data, not from the text of the source: active = growth inhibition above about 70%; inactive = the rest.

Assay: NCI Yeast Anticancer Drug Screen. Data for the mec2-1 strain (AID 157)
Settings: S. cerevisiae mec2-1 strain, at 50.0 µM, stronger effect = higher value
How it was run: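 Each compound was tested on mec2-1 yeast, a strain altered in DNA damage repair or cell cycle control. Growth inhibition is reported relative to vehicle.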

Q: For CCOc1cccc(C=Nc2ccccc2SSc2ccccc2N=Cc2cccc(OCC)c2O)c1O, which growth inhibition is on record?
A: 18.6%

Q: For c1csc(NC(Nc2nccs2)C23CC4CC(CC(C4)C2)C3)n1, which growth inhibition is on record?
A: 12.7%

Q: Which growth inhibition does the source give for O=C1C(Cc2ccc(O)cc2)NC(=S)N1c1ccccc1 (configuration not stated) here?
A: -9.85%

Q: Which growth inhibition does the source give for CO/N=C1\C(O)CC2C(C)(CCC3C2(C)CCC2(C)C4CC(C)(C)CCC4(C)CCC32C)C1C (configuration not stated) here?
A: -3.8%

Q: For CCOc1cn(C2OC(CO)C(O)C2O)c(=O)[nH]c1=O (configuration not stated), which growth inhibition is on record?
A: -28.4%

Q: For OCC1CCN(CCOCc2ccccc2)C1 (configuration not stated), which growth inhibition is on record?
A: -0.4%

Q: With Cc1cc(C(C)(C)C)ccc1S(=O)(=O)/C=C/c1ccccc1 as the compound, how does the growth inhibition read?
A: -23.1%

Q: For N#CC1C=CN(Cc2ccccc2)C=C1C(=O)c1ccccc1 (configuration not stated), which growth inhibition is on record?
A: -3.9%

Q: With CC1=NN(C(=O)c2ccc(Cl)cc2)C(=O)C1N=Nc1ccc(S(=O)(=O)Nc2ccccn2)cc1 (configuration not stated) as the compound, how does the growth inhibition read?
A: 16.8%

Q: With CCCCCCCCCCCCCCCCOc1ccc(N)cc1 as the compound, how does the growth inhibition read?
A: 6.05%

Q: Which growth inhibition does the source give for O=S1(=O)C2C=CC1CCCC2 here?
A: -12.7%

Q: With Cn1ncc2c(N)nc(NCCO)nc21 as the compound, how does the growth inhibition read?
A: 4.75%

Q: With O=CC(O)C(O)C(O)C(O)COC1OC(CO)C(O)C(O)C1O (configuration not stated) as the compound, how does the growth inhibition read?
A: -11.7%

Q: For CC(O)CNCC(C)(C)N (configuration not stated), which growth inhibition is on record?
A: -4.65%

Q: For CC(=O)OCC(OC(C)=O)C(OC(C)=O)C(/C=C/N=[N+]([O-])c1ccccc1)OC(C)=O (configuration not stated), which growth inhibition is on record?
A: 31.5%

Q: For O=C(/C=C/c1ccco1)CCN1CCOCC1, which growth inhibition is on record?
A: -4.6%

Q: For CC1CC2C3(C1)CC(C(=O)OC3=O)C2(C)C (configuration not stated), which growth inhibition is on record?
A: -11.4%
